This note sets out measurements from paper PMC7862700, “An all-to-all approach to the identification of sequence-specific readers for epigenetic DNA modifications on cytosine”.

Assay in all cases: DAPPL (digital affinity profiling via proximity ligation, sequencing); 10 mM Tris-HCl pH 7.5, 50 mM NaCl, 1 mM DTT, 4% glycerol, room temperature, 30 min; GST-TFs on glutathione beads, 16-mer random dsDNA library, 0.1% formaldehyde crosslink after washing; high values mean tight binding
One assay has as its target T1, FEV (Homo sapiens, UniProt Q99581 1-238).
T1 sequence: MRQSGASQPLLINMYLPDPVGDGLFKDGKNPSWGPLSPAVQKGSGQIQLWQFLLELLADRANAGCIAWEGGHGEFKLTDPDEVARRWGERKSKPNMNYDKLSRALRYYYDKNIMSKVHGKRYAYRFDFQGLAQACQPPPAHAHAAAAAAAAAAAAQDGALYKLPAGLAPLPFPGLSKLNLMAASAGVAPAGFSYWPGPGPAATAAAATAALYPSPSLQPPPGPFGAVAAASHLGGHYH
The following applies: protein: recombinant; tags: N-terminal GST; dsDNA, one strand shown. The method in brief: (§1)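 Pools were built from human transcription factors expressed in yeast as GST fusions, captured on glutathione beads and DNA-barcoded, along with a tag-only sample. Incubation with 200 nmole of a 16-mer random double-stranded DNA library lasted 30 min at room temperature in Tris/NaCl/DTT/glycerol buffer, and was followed by washing, 0.1% formaldehyde crosslinking, proximity ligation, PCR amplification and Illumina NextSeq500 sequencing. Binding signal is the quotient of each hexamer's read frequency for a factor and its frequency for the tag-only sample.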

The target in another assay is ETV5 (Homo sapiens, UniProt P41161 1-510). The conditions noted are these: protein: recombinant; tags: N-terminal GST; dsDNA, one strand shown. In outline: as §1
Chain of ETV5 (P41161 whole entry): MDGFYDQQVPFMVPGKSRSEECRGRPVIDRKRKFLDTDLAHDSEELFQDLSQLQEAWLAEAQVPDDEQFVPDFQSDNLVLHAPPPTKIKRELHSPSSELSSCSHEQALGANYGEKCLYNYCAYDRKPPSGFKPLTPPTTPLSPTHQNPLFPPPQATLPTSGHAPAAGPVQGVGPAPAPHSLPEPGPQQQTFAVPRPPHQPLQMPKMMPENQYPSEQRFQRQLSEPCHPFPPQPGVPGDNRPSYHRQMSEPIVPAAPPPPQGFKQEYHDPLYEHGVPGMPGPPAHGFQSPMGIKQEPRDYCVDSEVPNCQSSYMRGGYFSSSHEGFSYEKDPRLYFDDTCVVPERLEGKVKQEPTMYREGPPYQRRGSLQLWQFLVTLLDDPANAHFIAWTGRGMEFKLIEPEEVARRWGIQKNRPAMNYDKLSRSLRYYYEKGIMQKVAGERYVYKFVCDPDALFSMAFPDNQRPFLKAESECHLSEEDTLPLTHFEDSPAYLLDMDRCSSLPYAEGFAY
The next assay concerns the target HSF1 (Homo sapiens, UniProt Q00613 1-529). The conditions noted are these: protein: recombinant; tags: N-terminal GST; chain copies: 3; dsDNA, one strand shown. The method in brief: as §1
Another assay has as its target T2, SPIC (Homo sapiens, UniProt Q8N5J4 1-248).
T2 sequence: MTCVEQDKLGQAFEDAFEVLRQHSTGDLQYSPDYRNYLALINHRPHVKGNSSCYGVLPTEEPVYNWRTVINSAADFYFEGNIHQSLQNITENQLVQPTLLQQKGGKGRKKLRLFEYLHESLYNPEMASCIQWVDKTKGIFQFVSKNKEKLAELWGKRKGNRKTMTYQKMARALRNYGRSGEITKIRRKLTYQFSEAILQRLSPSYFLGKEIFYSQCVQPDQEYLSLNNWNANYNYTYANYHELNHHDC
The conditions noted are these: protein: recombinant; tags: N-terminal GST; dsDNA, one strand shown. The method in brief:
as §1

A further assay has as its target ELF4 (Homo sapiens, UniProt Q99607 1-663). The conditions noted are these: protein: recombinant; tags: N-terminal GST; dsDNA, one strand shown. In outline: as §1
The next assay deals with T3, ELK4 (Homo sapiens, UniProt P28324-2 1-405).
T3 sequence: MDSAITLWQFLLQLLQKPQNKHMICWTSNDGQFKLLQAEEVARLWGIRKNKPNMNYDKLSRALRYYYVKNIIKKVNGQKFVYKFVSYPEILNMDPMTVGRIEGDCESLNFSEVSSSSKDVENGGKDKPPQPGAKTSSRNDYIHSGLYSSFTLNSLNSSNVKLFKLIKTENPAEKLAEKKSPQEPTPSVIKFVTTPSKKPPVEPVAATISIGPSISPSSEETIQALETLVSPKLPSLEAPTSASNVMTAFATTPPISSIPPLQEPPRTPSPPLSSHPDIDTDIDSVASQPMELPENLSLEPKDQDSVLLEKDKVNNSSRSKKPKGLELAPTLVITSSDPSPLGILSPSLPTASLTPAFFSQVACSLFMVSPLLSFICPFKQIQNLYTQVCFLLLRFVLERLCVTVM
The conditions noted are these: protein: recombinant; tags: N-terminal GST; dsDNA, one strand shown. The method in brief: as §1

A further assay concerns the target T4, ETV2 (Homo sapiens, UniProt O00321 1-342).
T4 sequence: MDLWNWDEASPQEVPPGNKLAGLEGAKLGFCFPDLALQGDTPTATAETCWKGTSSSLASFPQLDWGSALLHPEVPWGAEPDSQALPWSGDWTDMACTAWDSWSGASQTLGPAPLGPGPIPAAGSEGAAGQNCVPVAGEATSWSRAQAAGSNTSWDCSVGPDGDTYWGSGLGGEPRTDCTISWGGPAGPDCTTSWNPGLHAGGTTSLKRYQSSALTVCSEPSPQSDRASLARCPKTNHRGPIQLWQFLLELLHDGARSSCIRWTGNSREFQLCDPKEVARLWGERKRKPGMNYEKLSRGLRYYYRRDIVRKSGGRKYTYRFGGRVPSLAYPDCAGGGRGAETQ
The following applies: protein: recombinant; tags: N-terminal GST; dsDNA, one strand shown. The method in brief: as §1

A further assay has as its target T5, ELF3 (Homo sapiens, UniProt P78545 1-371).
T5 sequence: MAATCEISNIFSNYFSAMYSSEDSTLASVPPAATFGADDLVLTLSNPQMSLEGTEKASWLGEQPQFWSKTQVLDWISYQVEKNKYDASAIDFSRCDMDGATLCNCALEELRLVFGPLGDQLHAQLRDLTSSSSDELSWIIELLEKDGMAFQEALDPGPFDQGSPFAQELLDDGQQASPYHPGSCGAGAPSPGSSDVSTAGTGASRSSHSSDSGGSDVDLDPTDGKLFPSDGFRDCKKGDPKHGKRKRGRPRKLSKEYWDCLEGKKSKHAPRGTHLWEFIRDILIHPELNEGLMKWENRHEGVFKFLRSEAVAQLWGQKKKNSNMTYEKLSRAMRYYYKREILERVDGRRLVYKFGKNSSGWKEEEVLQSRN
The conditions noted are these: protein: recombinant; tags: N-terminal GST; dsDNA, one strand shown. The method in brief: as §1

For a further assay, the target named is CRX (Homo sapiens, UniProt O43186 1-299). The following applies: protein: recombinant; tags: N-terminal GST; dsDNA, one strand shown. In outline:
as §1

The next assay addresses ETV1 (Homo sapiens, UniProt P50549 1-477). The following applies: protein: recombinant; tags: N-terminal GST; dsDNA, one strand shown. In outline: as §1
A further assay has as its target T6, ERF (Homo sapiens, UniProt P50548 1-548).
T6 sequence: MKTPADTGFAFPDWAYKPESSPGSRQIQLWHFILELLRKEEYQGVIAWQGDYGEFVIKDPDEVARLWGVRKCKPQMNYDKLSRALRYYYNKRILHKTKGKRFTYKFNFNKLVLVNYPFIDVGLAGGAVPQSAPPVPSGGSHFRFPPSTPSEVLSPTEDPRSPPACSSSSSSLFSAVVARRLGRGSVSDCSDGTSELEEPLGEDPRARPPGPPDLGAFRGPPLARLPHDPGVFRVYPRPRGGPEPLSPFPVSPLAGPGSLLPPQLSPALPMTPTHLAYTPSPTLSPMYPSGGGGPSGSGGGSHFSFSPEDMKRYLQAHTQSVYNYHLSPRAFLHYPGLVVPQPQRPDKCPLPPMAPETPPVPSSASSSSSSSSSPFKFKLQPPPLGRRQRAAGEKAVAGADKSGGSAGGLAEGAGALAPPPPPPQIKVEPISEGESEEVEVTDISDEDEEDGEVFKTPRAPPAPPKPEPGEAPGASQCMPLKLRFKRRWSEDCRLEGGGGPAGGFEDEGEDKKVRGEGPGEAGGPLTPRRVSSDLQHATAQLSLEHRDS
The conditions noted are these: protein: recombinant; tags: N-terminal GST; dsDNA, one strand shown. The method in brief: as §1

In another assay the target is T7, ETV3L (Homo sapiens, UniProt Q6ZN32 1-361).
T7 sequence: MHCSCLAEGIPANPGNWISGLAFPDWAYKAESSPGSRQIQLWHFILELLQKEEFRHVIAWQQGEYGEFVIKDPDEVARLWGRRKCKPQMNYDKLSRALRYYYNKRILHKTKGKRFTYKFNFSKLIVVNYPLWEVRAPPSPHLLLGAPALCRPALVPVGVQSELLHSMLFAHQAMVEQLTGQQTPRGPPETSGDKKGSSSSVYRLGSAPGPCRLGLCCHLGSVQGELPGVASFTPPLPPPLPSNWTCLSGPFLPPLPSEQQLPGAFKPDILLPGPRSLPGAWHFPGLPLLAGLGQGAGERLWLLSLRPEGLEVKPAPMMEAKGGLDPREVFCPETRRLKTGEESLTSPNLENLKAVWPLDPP
The conditions noted are these: protein: recombinant; tags: N-terminal GST; dsDNA, one strand shown. The method in brief: as §1

The target in a further assay is T8, ETS2 (Homo sapiens, UniProt P15036 1-469).
T8 sequence: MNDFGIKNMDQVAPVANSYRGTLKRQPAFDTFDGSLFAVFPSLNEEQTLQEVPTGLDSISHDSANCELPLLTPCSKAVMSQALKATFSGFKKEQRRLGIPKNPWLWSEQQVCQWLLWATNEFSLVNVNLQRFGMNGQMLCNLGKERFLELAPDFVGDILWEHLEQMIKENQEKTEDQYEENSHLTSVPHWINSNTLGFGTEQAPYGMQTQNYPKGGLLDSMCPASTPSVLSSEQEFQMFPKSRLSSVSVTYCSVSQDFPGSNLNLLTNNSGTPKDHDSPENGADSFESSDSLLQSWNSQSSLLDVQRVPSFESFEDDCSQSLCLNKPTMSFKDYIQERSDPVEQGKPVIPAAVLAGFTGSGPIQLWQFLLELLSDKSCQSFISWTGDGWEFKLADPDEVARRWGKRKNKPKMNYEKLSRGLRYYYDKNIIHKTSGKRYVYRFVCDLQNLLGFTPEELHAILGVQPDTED
The conditions noted are these: protein: recombinant; tags: N-terminal GST; dsDNA, one strand shown. In outline: as §1

Another assay addresses T9, SPDEF (Homo sapiens, UniProt O95238 1-335).
T9 sequence: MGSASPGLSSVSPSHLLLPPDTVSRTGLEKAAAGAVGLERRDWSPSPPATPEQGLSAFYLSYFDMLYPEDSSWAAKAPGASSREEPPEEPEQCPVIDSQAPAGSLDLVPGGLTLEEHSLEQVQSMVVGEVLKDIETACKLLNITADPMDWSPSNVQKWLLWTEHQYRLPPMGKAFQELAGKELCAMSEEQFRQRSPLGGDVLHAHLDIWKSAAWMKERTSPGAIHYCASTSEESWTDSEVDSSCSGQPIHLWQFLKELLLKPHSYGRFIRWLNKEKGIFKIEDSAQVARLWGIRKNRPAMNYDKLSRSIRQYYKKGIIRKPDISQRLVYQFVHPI
The following applies: protein: recombinant; tags: N-terminal GST; dsDNA, one strand shown. In outline:
as §1

In the next assay the target is T10, ETV7 (Homo sapiens, UniProt Q9Y603 1-341).
T10 sequence: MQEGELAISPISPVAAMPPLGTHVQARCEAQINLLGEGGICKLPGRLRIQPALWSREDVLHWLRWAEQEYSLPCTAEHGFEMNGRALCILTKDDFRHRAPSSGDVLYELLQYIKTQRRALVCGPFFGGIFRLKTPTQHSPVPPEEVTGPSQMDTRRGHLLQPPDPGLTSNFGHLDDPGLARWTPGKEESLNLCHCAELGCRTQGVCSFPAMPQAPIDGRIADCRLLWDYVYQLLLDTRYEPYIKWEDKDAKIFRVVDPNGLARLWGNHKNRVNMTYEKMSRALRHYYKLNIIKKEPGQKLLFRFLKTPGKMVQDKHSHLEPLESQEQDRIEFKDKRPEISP
The following applies: protein: recombinant; tags: N-terminal GST; dsDNA, one strand shown. The method in brief:
as §1

For a further assay, the target named is T11, ELF5 (Homo sapiens, UniProt Q9UKW6-2 1-255).
T11 sequence: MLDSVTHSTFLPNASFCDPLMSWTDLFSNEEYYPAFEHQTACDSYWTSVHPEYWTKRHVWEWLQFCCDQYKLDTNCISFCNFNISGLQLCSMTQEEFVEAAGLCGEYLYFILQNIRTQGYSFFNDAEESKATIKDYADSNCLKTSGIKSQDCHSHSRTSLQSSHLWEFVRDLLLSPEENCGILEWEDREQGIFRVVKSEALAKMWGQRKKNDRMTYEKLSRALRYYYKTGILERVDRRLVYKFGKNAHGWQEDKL
The following applies: protein: recombinant; tags: N-terminal GST; dsDNA, one strand shown. The method in brief:
as §1

The target in a further assay is T12, ETV3 (Homo sapiens, UniProt P41162-2 1-143).
T12 sequence: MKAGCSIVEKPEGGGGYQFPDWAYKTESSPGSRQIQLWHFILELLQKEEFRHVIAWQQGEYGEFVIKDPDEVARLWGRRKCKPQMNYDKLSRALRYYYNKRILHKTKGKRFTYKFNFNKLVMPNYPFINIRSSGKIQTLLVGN
The following applies: protein: recombinant; tags: N-terminal GST; dsDNA, one strand shown. In outline: as §1

The target in another assay is ETV6 (Homo sapiens, UniProt P41212 1-452). The conditions noted are these: protein: recombinant; tags: N-terminal GST; dsDNA, one strand shown. In outline: as §1
Chain of ETV6 (P41212 whole entry): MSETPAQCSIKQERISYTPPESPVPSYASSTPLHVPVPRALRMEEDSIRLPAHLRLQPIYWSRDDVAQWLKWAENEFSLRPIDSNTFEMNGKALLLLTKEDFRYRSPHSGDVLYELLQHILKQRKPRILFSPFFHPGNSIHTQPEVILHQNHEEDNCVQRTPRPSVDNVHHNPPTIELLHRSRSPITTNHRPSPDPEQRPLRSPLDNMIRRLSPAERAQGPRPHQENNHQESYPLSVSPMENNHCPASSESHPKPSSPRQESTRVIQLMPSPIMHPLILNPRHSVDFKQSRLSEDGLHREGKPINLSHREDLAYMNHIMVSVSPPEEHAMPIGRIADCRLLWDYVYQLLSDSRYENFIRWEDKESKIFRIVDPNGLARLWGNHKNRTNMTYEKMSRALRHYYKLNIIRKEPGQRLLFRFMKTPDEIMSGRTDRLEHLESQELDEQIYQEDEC

Chain of ELF4 (Q99607 whole entry): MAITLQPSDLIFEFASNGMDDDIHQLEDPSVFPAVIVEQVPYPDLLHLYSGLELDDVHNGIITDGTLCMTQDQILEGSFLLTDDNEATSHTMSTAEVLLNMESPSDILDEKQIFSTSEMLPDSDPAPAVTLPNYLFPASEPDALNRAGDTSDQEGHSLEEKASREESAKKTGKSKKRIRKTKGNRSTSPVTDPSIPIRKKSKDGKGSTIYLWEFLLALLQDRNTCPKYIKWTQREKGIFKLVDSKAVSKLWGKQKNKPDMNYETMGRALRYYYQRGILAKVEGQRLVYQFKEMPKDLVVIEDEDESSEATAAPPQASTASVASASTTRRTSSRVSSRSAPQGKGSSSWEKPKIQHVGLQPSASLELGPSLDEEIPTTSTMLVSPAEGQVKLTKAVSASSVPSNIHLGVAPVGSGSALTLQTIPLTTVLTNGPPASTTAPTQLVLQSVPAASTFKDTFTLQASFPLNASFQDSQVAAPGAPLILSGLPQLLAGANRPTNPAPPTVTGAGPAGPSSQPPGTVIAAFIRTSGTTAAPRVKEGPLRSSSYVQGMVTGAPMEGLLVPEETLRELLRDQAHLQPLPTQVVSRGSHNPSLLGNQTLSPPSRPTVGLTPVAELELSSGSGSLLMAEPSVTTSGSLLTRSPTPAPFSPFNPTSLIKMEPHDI
Chain of HSF1 (Q00613 whole entry): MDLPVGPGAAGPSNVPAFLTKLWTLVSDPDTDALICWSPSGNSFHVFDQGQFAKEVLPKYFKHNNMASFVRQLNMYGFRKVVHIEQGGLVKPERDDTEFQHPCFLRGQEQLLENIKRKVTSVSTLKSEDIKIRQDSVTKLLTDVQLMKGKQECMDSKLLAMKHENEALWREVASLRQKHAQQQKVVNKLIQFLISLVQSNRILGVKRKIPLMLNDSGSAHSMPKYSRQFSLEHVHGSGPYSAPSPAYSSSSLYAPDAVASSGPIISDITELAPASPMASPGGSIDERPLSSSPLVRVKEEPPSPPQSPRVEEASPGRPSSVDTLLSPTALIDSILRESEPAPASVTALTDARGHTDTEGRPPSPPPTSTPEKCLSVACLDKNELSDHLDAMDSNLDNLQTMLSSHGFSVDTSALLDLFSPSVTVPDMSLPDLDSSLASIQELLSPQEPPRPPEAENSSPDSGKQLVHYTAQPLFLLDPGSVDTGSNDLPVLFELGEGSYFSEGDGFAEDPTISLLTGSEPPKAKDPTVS
Chain of ETV1 (P50549 whole entry): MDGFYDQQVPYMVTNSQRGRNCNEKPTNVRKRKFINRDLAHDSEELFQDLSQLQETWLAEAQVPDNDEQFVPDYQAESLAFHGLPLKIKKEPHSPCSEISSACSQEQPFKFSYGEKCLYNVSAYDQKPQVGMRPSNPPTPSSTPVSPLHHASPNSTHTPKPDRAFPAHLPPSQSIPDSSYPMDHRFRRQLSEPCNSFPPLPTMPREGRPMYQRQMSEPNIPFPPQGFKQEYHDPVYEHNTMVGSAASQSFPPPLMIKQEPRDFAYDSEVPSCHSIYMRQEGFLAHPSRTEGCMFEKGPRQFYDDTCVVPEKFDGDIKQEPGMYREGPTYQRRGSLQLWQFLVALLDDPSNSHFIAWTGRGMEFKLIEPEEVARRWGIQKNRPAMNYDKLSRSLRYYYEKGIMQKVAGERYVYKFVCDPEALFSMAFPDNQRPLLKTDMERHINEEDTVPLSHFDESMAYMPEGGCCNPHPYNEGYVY
Chain of CRX (O43186 whole entry): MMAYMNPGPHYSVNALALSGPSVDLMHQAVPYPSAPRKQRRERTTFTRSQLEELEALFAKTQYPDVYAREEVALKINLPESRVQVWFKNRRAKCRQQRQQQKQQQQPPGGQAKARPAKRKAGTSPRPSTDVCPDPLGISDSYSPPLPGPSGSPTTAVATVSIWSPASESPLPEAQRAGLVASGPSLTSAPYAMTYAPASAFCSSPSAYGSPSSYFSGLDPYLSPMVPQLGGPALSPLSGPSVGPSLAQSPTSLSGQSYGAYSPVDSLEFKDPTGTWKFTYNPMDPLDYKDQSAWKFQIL

Regarding TACATG, the binding signal was 1.12 fold enrichment (6-mer frequency, TF over GST control) with FEV; 1.26 fold enrichment (6-mer frequency, TF over GST control) in the assay with ETV5; 1.08 fold enrichment (6-mer frequency, TF over GST control) with HSF1; 1.17 fold enrichment (6-mer frequency, TF over GST control) in the assay with SPIC; 1.29 fold enrichment (6-mer frequency, TF over GST control) with ELF4; 1.24 fold enrichment (6-mer frequency, TF over GST control) in the assay with ELK4. Moreover, the binding signal with ETV2 is 1.24 fold enrichment (6-mer frequency, TF over GST control); with ELF3, 1.28 fold enrichment (6-mer frequency, TF over GST control); with CRX it was 1.09 fold enrichment (6-mer frequency, TF over GST control); with ETV1 it was 1.21 fold enrichment (6-mer frequency, TF over GST control); with ERF it was 1.34 fold enrichment (6-mer frequency, TF over GST control); with ETV3L, 1.2 fold enrichment (6-mer frequency, TF over GST control). Besides, the binding signal is 1.2 fold enrichment (6-mer frequency, TF over GST control) in the assay with ETS2; 1.21 fold enrichment (6-mer frequency, TF over GST control) with SPDEF; 1.25 fold enrichment (6-mer frequency, TF over GST control) with ETV7; 1.16 fold enrichment (6-mer frequency, TF over GST control) in the assay with ELF5; 1.33 fold enrichment (6-mer frequency, TF over GST control) in the assay with ETV3; 1.24 fold enrichment (6-mer frequency, TF over GST control) with ETV6.
